Data on 18 molecules can be found in ChEMBL document CHEMBL2218924, “A broad activity screen in support of a chemogenomic map for kinase signalling research and drug discovery” (Biochem J, 2013).

Test [1] deals with T1, Protein kinase C zeta type (Homo sapiens) (UniProt Q05513).
T1 sequence (whole entry): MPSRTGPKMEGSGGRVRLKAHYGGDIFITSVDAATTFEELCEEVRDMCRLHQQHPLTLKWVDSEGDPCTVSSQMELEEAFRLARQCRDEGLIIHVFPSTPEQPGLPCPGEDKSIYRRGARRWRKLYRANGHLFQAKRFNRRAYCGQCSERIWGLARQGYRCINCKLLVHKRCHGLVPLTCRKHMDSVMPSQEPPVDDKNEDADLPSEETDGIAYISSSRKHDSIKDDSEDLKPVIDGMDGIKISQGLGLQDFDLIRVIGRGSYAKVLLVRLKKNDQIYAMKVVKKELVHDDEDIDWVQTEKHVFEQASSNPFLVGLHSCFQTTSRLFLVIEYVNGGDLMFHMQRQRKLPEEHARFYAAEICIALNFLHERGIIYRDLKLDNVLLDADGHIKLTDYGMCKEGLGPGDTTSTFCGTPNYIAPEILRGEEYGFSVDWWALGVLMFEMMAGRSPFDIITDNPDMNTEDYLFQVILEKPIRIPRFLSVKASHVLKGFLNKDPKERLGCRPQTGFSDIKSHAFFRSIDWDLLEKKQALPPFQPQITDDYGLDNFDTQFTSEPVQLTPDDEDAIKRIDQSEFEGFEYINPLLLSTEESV
As to conditions: at 1 µM; call rule not given here.

For test [2], the target named is T2, Mitogen-activated protein kinase kinase kinase 5 (Homo sapiens) (UniProt Q99683).
T2 sequence (whole entry): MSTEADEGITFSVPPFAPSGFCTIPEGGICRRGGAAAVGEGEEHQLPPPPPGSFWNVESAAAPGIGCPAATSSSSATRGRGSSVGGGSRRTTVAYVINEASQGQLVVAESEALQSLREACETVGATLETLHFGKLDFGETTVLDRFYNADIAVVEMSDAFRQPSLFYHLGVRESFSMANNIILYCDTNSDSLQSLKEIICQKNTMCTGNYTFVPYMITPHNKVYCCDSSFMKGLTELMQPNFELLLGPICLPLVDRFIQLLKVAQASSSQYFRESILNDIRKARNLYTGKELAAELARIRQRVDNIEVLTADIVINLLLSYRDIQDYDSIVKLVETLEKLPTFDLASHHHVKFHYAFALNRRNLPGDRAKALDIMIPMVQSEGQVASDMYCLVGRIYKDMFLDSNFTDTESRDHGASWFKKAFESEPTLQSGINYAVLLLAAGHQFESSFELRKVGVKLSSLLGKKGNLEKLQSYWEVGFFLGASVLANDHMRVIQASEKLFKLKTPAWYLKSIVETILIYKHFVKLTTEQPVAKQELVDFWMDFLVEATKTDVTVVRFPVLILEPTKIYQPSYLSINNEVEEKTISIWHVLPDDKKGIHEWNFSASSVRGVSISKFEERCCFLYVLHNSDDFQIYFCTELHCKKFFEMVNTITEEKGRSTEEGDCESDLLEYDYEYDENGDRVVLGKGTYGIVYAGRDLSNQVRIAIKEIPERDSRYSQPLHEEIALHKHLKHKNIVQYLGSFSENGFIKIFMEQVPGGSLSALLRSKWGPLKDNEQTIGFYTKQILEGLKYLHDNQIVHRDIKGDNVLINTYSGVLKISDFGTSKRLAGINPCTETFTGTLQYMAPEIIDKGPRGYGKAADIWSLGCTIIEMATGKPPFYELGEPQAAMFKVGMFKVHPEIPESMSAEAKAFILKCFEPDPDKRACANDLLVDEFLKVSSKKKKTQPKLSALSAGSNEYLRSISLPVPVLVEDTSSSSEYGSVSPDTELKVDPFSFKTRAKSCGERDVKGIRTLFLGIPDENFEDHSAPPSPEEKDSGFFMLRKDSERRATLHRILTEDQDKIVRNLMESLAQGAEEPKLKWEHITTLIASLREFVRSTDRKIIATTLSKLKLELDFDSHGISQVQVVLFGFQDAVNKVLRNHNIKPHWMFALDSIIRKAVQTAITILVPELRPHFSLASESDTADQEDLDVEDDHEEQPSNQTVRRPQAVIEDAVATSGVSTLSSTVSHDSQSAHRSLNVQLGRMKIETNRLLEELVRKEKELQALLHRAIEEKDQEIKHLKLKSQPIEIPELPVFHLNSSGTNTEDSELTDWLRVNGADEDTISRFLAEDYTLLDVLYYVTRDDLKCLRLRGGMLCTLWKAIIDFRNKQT
Particulars: at 10 µM.

Test [3] deals with Tyrosine-protein kinase ABL1 (Homo sapiens) (UniProt P00519). Particulars: at 1 µM.
The target is the same in test [4]. As to conditions: at 10 µM.
The target in test [5] is Tyrosine-protein kinase ABL2 (Homo sapiens) (UniProt P42684). Particulars: at 1 µM.
For test [6] the target is unchanged. Particulars: at 10 µM.
Test [7] deals with T3, Aurora kinase A (Homo sapiens) (UniProt O14965).
T3 sequence (whole entry): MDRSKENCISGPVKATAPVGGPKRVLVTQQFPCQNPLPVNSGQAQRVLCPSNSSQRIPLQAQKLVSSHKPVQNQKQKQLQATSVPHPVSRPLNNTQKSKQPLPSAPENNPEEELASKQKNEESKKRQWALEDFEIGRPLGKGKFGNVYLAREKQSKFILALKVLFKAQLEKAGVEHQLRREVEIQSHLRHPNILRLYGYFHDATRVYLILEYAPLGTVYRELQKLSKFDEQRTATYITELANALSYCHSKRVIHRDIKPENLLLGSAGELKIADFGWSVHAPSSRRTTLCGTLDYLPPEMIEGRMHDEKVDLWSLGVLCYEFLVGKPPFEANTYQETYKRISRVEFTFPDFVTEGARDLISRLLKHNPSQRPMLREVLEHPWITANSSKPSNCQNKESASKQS
As to conditions: at 1 µM.

Test [8] deals with T3, Aurora kinase A (Homo sapiens). As to conditions: at 10 µM.
Test [9] deals with Aurora kinase B (Homo sapiens) (UniProt Q96GD4). Particulars: at 1 µM.
Test [10] shares this target. Particulars: at 10 µM.

Each structure is given as a SMILES string.

Sequence of Aurora kinase B (Homo sapiens) (Q96GD4 whole entry): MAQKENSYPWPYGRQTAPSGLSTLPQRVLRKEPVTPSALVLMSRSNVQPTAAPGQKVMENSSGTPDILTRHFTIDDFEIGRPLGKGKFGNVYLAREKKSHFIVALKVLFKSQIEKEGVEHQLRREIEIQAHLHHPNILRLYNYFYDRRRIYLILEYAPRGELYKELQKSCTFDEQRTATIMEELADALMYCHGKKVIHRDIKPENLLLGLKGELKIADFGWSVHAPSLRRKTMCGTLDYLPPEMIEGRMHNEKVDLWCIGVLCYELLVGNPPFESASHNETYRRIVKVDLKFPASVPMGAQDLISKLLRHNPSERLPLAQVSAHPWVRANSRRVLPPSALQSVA
Sequence of Tyrosine-protein kinase ABL2 (Homo sapiens) (P42684 whole entry): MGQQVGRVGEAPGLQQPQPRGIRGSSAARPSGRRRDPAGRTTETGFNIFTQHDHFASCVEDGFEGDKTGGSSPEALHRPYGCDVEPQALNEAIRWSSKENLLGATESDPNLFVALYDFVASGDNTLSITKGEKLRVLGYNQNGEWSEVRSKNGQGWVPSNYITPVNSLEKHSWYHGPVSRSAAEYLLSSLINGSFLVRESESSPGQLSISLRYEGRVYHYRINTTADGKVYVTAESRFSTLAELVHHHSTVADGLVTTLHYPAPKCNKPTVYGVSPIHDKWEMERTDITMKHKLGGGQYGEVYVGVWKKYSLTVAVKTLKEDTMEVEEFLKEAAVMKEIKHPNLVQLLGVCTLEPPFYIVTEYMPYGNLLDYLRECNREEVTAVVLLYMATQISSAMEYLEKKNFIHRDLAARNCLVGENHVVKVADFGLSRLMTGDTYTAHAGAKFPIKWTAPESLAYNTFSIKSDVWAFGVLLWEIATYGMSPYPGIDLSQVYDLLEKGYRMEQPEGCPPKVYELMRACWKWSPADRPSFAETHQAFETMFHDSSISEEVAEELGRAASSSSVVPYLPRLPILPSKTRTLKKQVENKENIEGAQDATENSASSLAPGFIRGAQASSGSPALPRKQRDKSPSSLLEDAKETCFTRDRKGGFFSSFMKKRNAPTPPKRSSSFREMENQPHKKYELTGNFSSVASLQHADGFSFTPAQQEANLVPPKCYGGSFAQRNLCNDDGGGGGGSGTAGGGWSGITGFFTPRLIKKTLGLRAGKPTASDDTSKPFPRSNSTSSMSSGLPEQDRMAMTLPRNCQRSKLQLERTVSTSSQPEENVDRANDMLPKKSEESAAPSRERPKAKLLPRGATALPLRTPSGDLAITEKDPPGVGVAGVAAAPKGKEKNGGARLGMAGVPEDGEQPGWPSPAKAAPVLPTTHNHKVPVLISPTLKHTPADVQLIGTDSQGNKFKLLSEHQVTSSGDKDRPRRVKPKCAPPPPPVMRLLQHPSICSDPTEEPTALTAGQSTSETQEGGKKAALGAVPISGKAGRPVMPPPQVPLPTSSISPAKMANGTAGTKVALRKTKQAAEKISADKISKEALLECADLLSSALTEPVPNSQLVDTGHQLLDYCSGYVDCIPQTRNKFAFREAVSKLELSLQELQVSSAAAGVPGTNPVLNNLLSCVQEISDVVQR
Sequence of Tyrosine-protein kinase ABL1 (Homo sapiens) (P00519 whole entry): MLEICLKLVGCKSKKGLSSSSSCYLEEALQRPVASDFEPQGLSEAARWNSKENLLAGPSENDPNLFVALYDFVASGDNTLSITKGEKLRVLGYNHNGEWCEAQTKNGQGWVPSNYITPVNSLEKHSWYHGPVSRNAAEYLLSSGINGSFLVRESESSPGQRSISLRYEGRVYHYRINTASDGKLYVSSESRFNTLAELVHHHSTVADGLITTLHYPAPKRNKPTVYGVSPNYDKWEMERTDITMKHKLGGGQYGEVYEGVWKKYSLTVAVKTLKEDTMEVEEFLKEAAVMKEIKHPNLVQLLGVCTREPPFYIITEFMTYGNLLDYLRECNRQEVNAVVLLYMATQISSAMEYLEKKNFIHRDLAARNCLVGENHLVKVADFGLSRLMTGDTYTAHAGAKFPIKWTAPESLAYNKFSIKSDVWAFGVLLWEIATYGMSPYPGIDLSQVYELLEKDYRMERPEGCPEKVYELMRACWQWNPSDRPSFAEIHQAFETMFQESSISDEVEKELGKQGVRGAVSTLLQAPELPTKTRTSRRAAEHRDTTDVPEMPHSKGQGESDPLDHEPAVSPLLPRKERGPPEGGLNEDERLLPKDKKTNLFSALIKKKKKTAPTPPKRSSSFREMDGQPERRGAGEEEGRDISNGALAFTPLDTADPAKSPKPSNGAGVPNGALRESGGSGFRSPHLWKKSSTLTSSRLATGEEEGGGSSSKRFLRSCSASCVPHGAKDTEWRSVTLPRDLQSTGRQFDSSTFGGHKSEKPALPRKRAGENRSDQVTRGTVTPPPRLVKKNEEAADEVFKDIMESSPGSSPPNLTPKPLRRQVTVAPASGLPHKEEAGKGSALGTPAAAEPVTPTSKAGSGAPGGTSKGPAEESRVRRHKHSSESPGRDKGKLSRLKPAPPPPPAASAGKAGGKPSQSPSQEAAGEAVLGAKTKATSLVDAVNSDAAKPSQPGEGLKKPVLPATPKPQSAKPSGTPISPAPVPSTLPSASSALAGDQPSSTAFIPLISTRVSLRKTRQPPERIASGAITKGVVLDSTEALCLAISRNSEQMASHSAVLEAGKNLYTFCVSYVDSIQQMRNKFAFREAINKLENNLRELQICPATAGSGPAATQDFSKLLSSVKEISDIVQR

For the molecule `Cc1cc2ncc(-c3ccccc3)nc2cc1C`, the residual activity in [1] was 106% (inactive); in test [2] it was 83%; in test [3], 92%; in test [4] it was 87%; in test [5], 96%; in test [6] it was 103%. Further, the residual activity in test [7] is 77%; in [8], 96%; in test [9] it was 87%; in test [10], 75%.
In the case of `Oc1ccc(-c2nc(-c3ccc(F)cc3)c(-c3ccncc3)[nH]2)cc1`, the residual activity is 113% (inactive) in test [1]; 80% in test [2]; 98% in test [3]; 95% in test [4]; 78% in test [5]; 41% in test [6]. Also, the residual activity in [7] was 105%; in [8], 89%; in test [9], 69%; in test [10] it was 58%.
As to `Nc1nc(Nc2ccc(S(N)(=O)=O)cc2)nn1C(=S)Nc1c(F)cccc1F`, the residual activity in [1] was 75% (inactive); in [2], -1%; in [3], -5%; in test [4], -5%; in test [5], -2%; in test [6] it was -2%. In addition, the residual activity in [7] turned out to be 1%; in [8], 10%; in test [9], 0%; in test [10], 0%.
Consider `CO[C@@H]1[C@H](N(C)C(=O)c2ccccc2)C[C@H]2O[C@]1(C)n1c3ccccc3c3c4c(c5c6ccccc6n2c5c31)C(=O)NC4`, for which the residual activity in [1] is 101% (inactive); in test [2], 75%; in [3], 89%; in [5], 77%; in test [6], 45%; in test [7], -3%. For the same molecule, the residual activity in [8] was -2%; in test [9], 1%; in test [10], 3%.
On to `N#CC(C#N)=C(N)/C(C#N)=C/c1ccc(O)cc1`, for which the residual activity in test [2] came to 93%; in test [3] it was 87%; in test [4], 78%; in test [7] it was 83%; in test [8] it was 85%; in test [9] it was 81%. The residual activity in [10] is 62%.
As to `Cn1cnc2cc3c(Nc4cccc(Br)c4)ncnc3cc21`, the residual activity in test [1] was 99% (inactive); in test [2], 107%; in [3], 29%; in test [4], 10%; in [5], 42%; in test [6], 14%. Moreover, the residual activity is 78% in [7], 45% in test [8], 45% in test [9] and 6% in [10].
Turning to `Cc1ccc(S(=O)(=O)/C=C/C#N)cc1`, the residual activity in [1] was 102% (inactive); in test [2], 115%; in test [3], 104%; in test [4], 97%; in test [5], 91%; in test [6], 97%. For the same molecule, the residual activity in test [7] turned out to be 118%; in test [8] it was 103%; in test [9] it was 105%; in test [10], 88%.
Regarding `c1ccc(-c2n[nH]cc2-c2ccnc3ccccc23)nc1`, the residual activity is 108% (inactive) in test [1]; 105% in test [2]; 69% in test [3]; 14% in test [4]; 64% in [5]; 18% in test [6]. For the same molecule, the residual activity in [7] is 99%; in [8], 103%; in test [9], 75%; in test [10], 51%.
Turning to `N#CCCc1ccc2c(c1)-c1[nH]c3ccc([N+](=O)[O-])cc3c1CC(=O)N2`, the residual activity in test [1] is 69% (inactive); in test [3], 31%; in test [4], 13%; in test [5], 48%; in [6] it was 17%; in test [7] it was 61%. Moreover, the results for the residual activity in [8], in test [9] and in test [10] were 37%, 8% and 1%, respectively.
Take `O=C1Nc2cc(Br)ccc2/C1=C1/Nc2ccccc2/C1=N\O`: the residual activity in test [1] is 103% (inactive); in [2] it was 86%; in test [4], 6%; in [5], 16%; in test [6] it was 2%; in test [7], 31%. Also, the residual activity is 25% in [8], 3% in test [9] and -1% in [10].
As for `COc1ccc(CNc2nc(N(CCO)CCO)nc3c2ncn3C(C)C)cc1`, the residual activity in test [1] was 105% (inactive); in [2], 85%; in test [3], 100%; in test [4], 73%; in [5] it was 113%; in test [6], 76%. In addition, the residual activity in test [7] is 89%; in [8], 96%; in test [9], 95%; in test [10] it was 73%.
Regarding `O=C1Nc2ccccc2/C1=C1/Nc2ccccc2/C1=N\OCCC(O)CO` (stereo not drawn), the residual activity was 95% (inactive) in [1]; 29% in [2]; 61% in [3]; 43% in test [4]; 45% in test [5]; 18% in test [6]. Also, the residual activity in [7] was 7%; in [8] it was 3%; in test [9], -1%; in test [10] it was -1%.
As to `O=C(Nc1cccc(Nc2nccc(Nc3cccc(C(F)(F)F)c3)n2)c1)C1CC1`, the residual activity in test [1] is 98% (inactive); in [2], 90%; in [3] it was 68%; in test [4] it was 76%; in test [5] it was 46%; in test [6] it was 44%. Besides, the residual activity in [9] is 1%; in [10], 2%.
In the case of `c1ccc2c(-c3ccncc3)c[nH]c2c1`, the residual activity was 94% (inactive) in test [1]; 77% in test [2]; 98% in test [3]; 100% in test [4]; 110% in test [5]; 72% in [6]. The residual activity in [7] is 99%; in test [8], 76%; in [9] it was 92%; in [10], 70%.
In the case of `O=C1Nc2ccc(Br)cc2/C1=C\c1cc2c([nH]1)CCCC2`, the residual activity was 103% (inactive) in test [1]; 81% in test [2]; 105% in [3]; 75% in [4]; 18% in [9]; 8% in test [10].
With `Nc1n[nH]c2nnc(-c3c(-c4ccccc4)nn4ccccc34)cc12`, the residual activity in test [1] was 116% (inactive); in test [2] it was 100%; in test [3], 64%; in [4], 19%; in [5], 66%; in test [6], 18%. For the same molecule, the residual activity in test [7] was 105%; in test [8], 92%; in test [9], 91%; in [10], 41%.
As to `O=c1c2ccccc2[nH]c(=S)n1CCN1CCC(=C(c2ccc(F)cc2)c2ccc(F)cc2)CC1`, the residual activity is 101% (inactive) in test [1]; 116% in [2]; 86% in [3]; 124% in [4]; 93% in test [5]; 74% in test [6]. In addition, the residual activity in test [7] was 119%; in [8], 108%; in test [9], 95%; in test [10], 115%.
Turning to `CC(C)n1cnc2/c(=N/c3cccc(Cl)c3)nc(NCCO)[nH]c21`, the residual activity in test [1] is 100% (inactive); in [2] it was 86%; in [3], 73%; in [4], 25%; in [5], 52%; in [6] it was 10%. For the same molecule, the residual activity is 88% in test [7], 47% in [8], 13% in test [9] and 3% in [10].
